High-throughput results (PubChem BioAssay)
PostGolgi ctrl – growth of the yeast control strain, post-Golgi counter-screen. inhibition, % at 10 µM. efflux-deficient yeast background strain, growth absorbance A615, 16 h. AID 738. actives 5% (n = 98,000)
CYP2C9 inh – inhibitors of human CYP2C9 | actives 20% (n = 96,000) | inhibition, % at 5 µM | P11712 | CYP2C9 Supersomes, luciferin-H conversion, luminescence;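 active = blocking of liver enzyme CYP2C9 beyond about 50% at 5 µM, limit read from the data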
Target sequence (P11712 whole entry, looked up): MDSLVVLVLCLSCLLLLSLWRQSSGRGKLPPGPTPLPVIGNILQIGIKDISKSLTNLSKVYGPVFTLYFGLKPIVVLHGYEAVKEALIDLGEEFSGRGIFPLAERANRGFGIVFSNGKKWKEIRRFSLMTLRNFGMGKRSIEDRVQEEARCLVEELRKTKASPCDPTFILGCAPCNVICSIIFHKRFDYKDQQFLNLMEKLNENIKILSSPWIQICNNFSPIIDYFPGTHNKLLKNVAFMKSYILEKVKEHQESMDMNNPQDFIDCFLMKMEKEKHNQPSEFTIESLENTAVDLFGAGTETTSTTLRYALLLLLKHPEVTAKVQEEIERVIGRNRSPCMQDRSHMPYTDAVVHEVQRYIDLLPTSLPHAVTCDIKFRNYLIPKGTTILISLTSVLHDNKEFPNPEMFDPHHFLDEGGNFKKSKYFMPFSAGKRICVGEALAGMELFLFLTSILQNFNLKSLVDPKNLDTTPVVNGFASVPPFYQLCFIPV
CYP2C9 act – increases human cytochrome P450 2C9 activity | recombinant CYP2C9, luciferin-H conversion, luminescence; hits give high values; factor 1 = untreated enzyme, 0 = blocked | activation factor at 5 µM | P11712 | actives 1.4% (n = 96,000);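 active = activation factor of 2 or more for CYP2C9 at a 5 µM dose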;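 also: 0 = sulfaphenazole-blocked wells and 1 = vehicle-only wells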
PostGolgi yeast – growth inhibition of a yeast mutant, post-Golgi transport screen; post-Golgi transport phenotypic cell assay; inhibition, % at 10 µM; actives 0.9% (n = 98,000); AID 739;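 also: yeast cells grown in 1536-well plates; yeast grown about 18 h at 30C before absorbance read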
CYP2C19 act – activators of human cytochrome P450 2C19. P33261. recombinant CYP2C19, luciferin-H EGE luminescence; hits give high values; 0 = fully inhibited enzyme, 1 = untreated enzyme. activation factor at 5 µM. 96,000 tested, under 10 active;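 active = activation factor of at least 2 at 5 µM in the primary screen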;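 also: 0 = wells with 2.5 mM tranylcypromine and 1 = vehicle-only wells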
CYP2C19 inhib – human CYP2C19 inhibition. CYP2C19 Supersomes, luciferin-H EGE luminescence, 30 min. inhibition, % at 5 µM. actives 21% (n = 96,000). AID 778;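 active = CYP2C19 inhibition above a set limit at 5 µM in the primary screen, cut at about 50% in these data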;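 also: plate controls were negative control wells for no effect and 2.5 mM tranylcypromine positive control for full effect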
The depositor's hits bear a star; nt = no result given. A selection: hits, their analogues and other compounds. The true share with any hit is near 32%. Rule as the data show it, unless noted: active = inhibition above about 30%; inactive = the rest.

SMILES | PostGolgi ctrl | CYP2C9 inh | CYP2C9 act | PostGolgi yeast | CYP2C19 act | CYP2C19 inhib
CCOc1ccccc1N1CCN(C(=O)c2cccc(-c3ccc(O)cc3)c2)CC1 | 99* | 87* | 0.1 | 5 | 0.3 | 74*
CCSC1=C(C#N)C2(CCCC2)C(C#N)=C(N)N1 | -3 | 95* | 0 | -2 | 0 | 95*
O=C(O)C1[C@H]2C(=O)N(C3CCCC3)C[C@]23C=C[C@H]1O3 (some centres not stated) | 10 | 4 | 1 | 9 | 1 | 3
O=C1c2ccccc2C(=O)N1Cc1nc2ccccc2c(=O)n1Cc1ccco1 | nt | 10 | 0.9 | nt | 0.9 | 7
N#C/C(=C\c1ccc(Oc2ccc(C(F)(F)F)cc2[N+](=O)[O-])cc1)c1nc2ccccc2[nH]1 | -11 | 21 | 0.8 | -1 | 0.8 | 18
Cc1cc(C)c(C(=O)OCCNC(=O)c2cccnc2)cc1C | -1 | 71* | 0.3 | 1 | 0.3 | 74*
Cc1ccc(O)c(NC(=O)c2ccco2)c1 | 3 | 35 | 0.7 | 5 | 0.6 | 36
Cc1ccc(C)c(NC(=O)C2C(c3ccccc3)C2(Cl)Cl)c1 (configuration not stated) | 17 | 10 | 0.9 | -9 | 0.9 | 10
COc1ccc(C2C(C(=O)NCC3CCCO3)c3cc(OC)c(OC)cc3C(=O)N2C)cc1OC (configuration not stated) | 22 | 12 | 0.9 | 6 | 0.6 | 42
COC(=O)c1ccccc1NC(=O)C1CC(=O)N(C2CCCCC2)C1 (configuration not stated) | 2 | 59* | 0.4 | -5 | 0.3 | 66*
CCOC(=O)C1=C(C)Nc2ccc(C)cc2S1 | -1 | 31 | 0.7 | -3 | 0.3 | 66*
CC(C)c1cc(C(N)=O)c(NC(=O)c2cccc(COc3ccc(Cl)cc3)c2)s1 | 27 | 72* | 0.3 | -6 | 0.3 | 74*
O=C(C1CC(c2ccc(F)cc2)=NO1)N1CCCCC1 (configuration not stated) | -3 | nt | nt | -3 | nt | nt
Cc1oc(-c2ccc(Cl)cc2)nc1CN1CCCC(C(=O)NCCCN2CCCC2=O)C1 (configuration not stated) | -5 | 23 | 0.8 | 3 | 0.8 | 22
N#CC1=C(N)NC(SCc2ccc(Cl)cc2)=C(C#N)C12CCCCC2 | 18 | 100* | 0 | 48* | 0 | 100*
COC(=O)CCCCCC(CCC(=O)OC)NC(C)=O (configuration not stated) | -9 | 6 | 0.9 | -3 | 1 | -1
c1ccc(N(c2ccccc2)c2nc(N3CCOCC3)nc(N3CCOCC3)n2)cc1 | nt | 8 | 0.9 | nt | 0.9 | 14
CCOc1cc(/C=N\NC(=O)Cc2ccccc2)ccc1OCC(=O)Nc1ccc(C)c(C)c1 | 13 | 46 | 0.5 | -2 | 1.1 | -13
Cc1ccc(-n2ncc3c(=O)n(Cc4cccnc4)cnc32)cc1 | 17 | 35 | 0.6 | 2 | 0.7 | 26
CCCCSc1nc(NCc2ccco2)c2c3c(sc2n1)COC(C)(C)C3 | 10 | 46 | 0.5 | -2 | 0.9 | 11
COc1cccc(NC(=O)c2ccccc2-c2nc(-c3ccc(F)cc3)no2)c1 | 56* | 39 | 0.6 | 25 | 0.7 | 26
CCCCc1ccc(Nc2nc(CCC)cc(=O)[nH]2)cc1 | 52* | 20 | 0.8 | 6 | 0.9 | 6
O=C(Cn1nnc(-c2ccccc2NC(=O)c2ccccc2)n1)Nc1ccc2c(c1)OCCO2 | 0 | 6 | 0.9 | -9 | 1.1 | -12
OC1(c2ccccc2F)CCN(Cc2nnnn2CCc2ccccc2)CC1 | 4 | 80* | 0.2 | -6 | 0.3 | 65*
COc1cc(OC)cc(C(=O)N/N=C/c2ccc(OC)c(COc3ccc(F)cc3)c2)c1 | 11 | 10 | 0.9 | 10 | 0.7 | 33
SMILES | PostGolgi ctrl | CYP2C9 inh | CYP2C9 act | PostGolgi yeast | CYP2C19 act | CYP2C19 inhib
CC(C)=C1C2CC2C2C(C(=O)O)C12 (configuration not stated) | 22 | 7 | 0.9 | -1 | 1 | 0
COc1cccc(OC)c1C(=O)N1CCN(Cc2ccccc2C)CC1 | -3 | 74* | 0.3 | 0 | 0.2 | 79*
CCOC(=O)C(CCCOc1ccccc1C)C(=O)OCC | 5 | 47 | 0.5 | -8 | 0.8 | 16
CC(C)CNS(=O)(=O)c1ccc(CCC(=O)NCc2ccco2)cc1 | 15 | nt | nt | -2 | nt | nt
CN(C)S(=O)(=O)c1ccc(C(=O)NCc2ccccc2)cc1 | 3 | 2 | 1 | -10 | 0.9 | 8
Cc1cc(NC(=O)CSc2nc3c(sc4ccccc43)c(=O)n2CCCN2CCOCC2)n[nH]1 | 4 | 20 | 0.8 | 0 | 0.5 | 52*
CCCCS(=O)CC(O)COc1ccc(C(C)(C)C)cc1 (configuration not stated) | 22 | 8 | 0.9 | 16 | 0.4 | 58*
CCC(=O)c1ccc(OCC(=O)N2CCc3cc(OC)c(OC)cc3C2)cc1 | 0 | 38 | 0.6 | -17 | 0.6 | 41
Cc1nc2ncnn2c(N2CCCC(C(=O)Nc3ccc4c(c3)CCC4)C2)c1C (configuration not stated) | 16 | 66* | 0.3 | 1 | 0.5 | 48
CCN(CC)C(=O)c1sc(NC(=O)Cc2ccc(OC)cc2)c(C#N)c1C | 10 | 78* | 0.2 | 1 | 0.2 | 78*
Cn1cc(C(CC(=O)O)C(=O)O)c2ccccc21 (configuration not stated) | 1 | 9 | 0.9 | 19 | 0.9 | 11
Cc1ccc(S(=O)(=O)N2CCC(C(=O)NNS(=O)(=O)c3ccc(Cl)cc3)CC2)cc1 | -1 | -28 | 1.3 | -8 | 0.9 | 8
COc1ccc(CCNC(=O)c2oc3ccc(S(=O)(=O)N4CCOCC4)cc3c2C)cc1OC | 5 | 73* | 0.3 | 9 | 0.7 | 33
CC1CC(C)CN(C(=O)CN2CCN(Cc3ccc(Cl)cc3)C2=O)C1 (configuration not stated) | 6 | 0 | 1 | 9 | 0.6 | 37
Cc1nc2ncnn2c(C)c1Cc1ccc(Cl)cc1 | 6 | 73* | 0.3 | -4 | 0 | 95*
COc1ccc(-c2nc(C#N)c(NCCc3ccccc3)o2)cc1OC | 13 | 93* | 0.1 | 0 | 0.2 | 80*
CC(=O)N1CCN(c2ccccc2NC(=O)COc2cc(C)ccc2C(C)C)CC1 | 15 | 94* | 0.1 | -5 | 0.1 | 90*
c1ccc(SCCOCCn2cncn2)cc1 | 3 | 19 | 0.8 | -4 | 0.2 | 78*
CC(C)CC(=O)NC(=S)Nc1ccccc1C(=O)Nc1ccccc1 | -5 | 27 | 0.7 | -5 | 0.7 | 33
COc1ccc(CC(NC(C)=O)C(=O)NC2CCN(S(=O)(=O)c3ccccc3)CC2)cc1OC (configuration not stated) | 0 | -42 | 1.4 | 4 | 1 | -4
COc1ccc(S(=O)(=O)NC(C)C(=O)O)cc1 (configuration not stated) | 2 | 6 | 0.9 | 0 | 0.9 | 6
COc1ccc(C2C3=C(Nc4ncnn42)c2ccccc2CCC3)cc1 (configuration not stated) | -4 | 68* | 0.3 | -9 | 0.1 | 92*
Cc1nn2c(N3CCN(c4ccccn4)CC3)cc(C(C)C)nc2c1-c1ccccc1 | 99* | 62* | 0.4 | 41* | 0.9 | 14
